These sequences were tested against T1, BATF;JUNB (human;human, UniProt Q16520;P17275 1-125;148-347, |) (assay: Spec-seq (EMSA and sequencing of bound and unbound bands); 100 nM BATFx-JUNB, 1 uM dsDNA library, 50 mM K acetate, 20 mM Tris-acetate, 10 mM Mg acetate, 100 ug/ml BSA, pH 7.9, 10% glycerol, 30 min on ice; native 9% PAGE at 4 C; low values mean tight binding). Conditions: protein: recombinant;recombinant; tags: N-terminal mCherry-TEV, cleaved off;C-terminal 6His; copies: 1;1; dsDNA, one strand shown.
T1 sequence 1: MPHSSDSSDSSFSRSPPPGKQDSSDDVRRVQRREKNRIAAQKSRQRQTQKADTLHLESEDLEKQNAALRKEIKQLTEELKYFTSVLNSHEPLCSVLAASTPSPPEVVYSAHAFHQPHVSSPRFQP
T1 sequence 2: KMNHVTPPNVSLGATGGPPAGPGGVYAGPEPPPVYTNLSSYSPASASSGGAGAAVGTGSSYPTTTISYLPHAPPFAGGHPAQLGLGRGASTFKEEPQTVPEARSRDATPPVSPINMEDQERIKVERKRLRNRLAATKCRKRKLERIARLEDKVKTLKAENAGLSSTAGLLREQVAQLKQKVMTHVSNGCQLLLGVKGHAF
Procedure, shortened: (§1)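 The protein, at 100 nM, was incubated with 1 μM double-stranded degenerate DNA library for 30 min on ice in NEB Cutsmart buffer with 10% glycerol, then resolved by native 9% PAGE at 4 °C. Excised bound and unbound bands were PCR-barcoded and Illumina-sequenced, and each sequence's relative binding energy in kT is −ln of its bound/unbound read-count ratio.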
For “GATAGTCTCATTTTCACCCCGTGAAATGTGTCATTTGTTCCATTACAGTATCTGT”, the binding signal was -0.52 kT. With “GATAGTCTCATTTTCACCCCGTGAAAGCGAGTCATTGTTCCATTACAGTATCTGT” the binding signal was -0.514 kT. “GATAGTCTCATTTTCACCCCGTGAAACGACTCATTTGTTCCATTACAGTATCTGT” showed a binding signal of -0.317 kT. “GATAGTCTCATTTTCACCCCGTGAAATGACGCCATTGTTCCATTACAGTATCTGT” showed a binding signal of -0.429 kT. Work on “GATAGTCTCATTTTCACCCCGTGAAATGCCTCATTTGTTCCATTACAGTATCTGT” yielded a binding signal of 0.532 kT. “GATAGTCTCATTTTCACCCCGTGAAATGAGTCGGTTGTTCCATTACAGTATCTGT” gave a binding signal of 0.0858 kT. “GATAGTCTCATTTTCACCCCGTGAAATGACTCGTTTGTTCCATTACAGTATCTGT” showed a binding signal of -0.0971 kT. With “GATAGTCTCATTTTCACCCCGTGAAATGAGTCTTTTGTTCCATTACAGTATCTGT” the binding signal was 0.0504 kT. “GATAGTCTCATTTTCACCCCGTGAAATGAGCCATTTGTTCCATTACAGTATCTGT” was tested, and the binding signal was 0.392 kT. With “GATAGTCTCATTTTCACCCCGTGAAATGACGTCGTTGTTCCATTACAGTATCTGT” the binding signal was -0.291 kT. “GATAGTCTCATTTTCACCCCGTGAAATCAGTCATTTGTTCCATTACAGTATCTGT” showed a binding signal of -0.312 kT. In the case of “GATAGTCTCATTTTCACCCCGTGAAACGACGTCATTGTTCCATTACAGTATCTGT”, the binding signal is reported as -0.501 kT. In the case of “GATAGTCTCATTTTCACCCCGTGAAATGACTTCATTGTTCCATTACAGTATCTGT”, the binding signal is reported as -0.183 kT. With “GATAGTCTCATTTTCACCCCGTGAAAGTGGGTCATTGTTCCATTACAGTATCTGT” the binding signal was 0.393 kT. Sequence “GATAGTCTCATTTTCACCCCGTGAAATTGTGTCATTGTTCCATTACAGTATCTGT” has a binding signal of -0.292 kT. “GATAGTCTCATTTTCACCCCGTGAAATGAGTCTCTTGTTCCATTACAGTATCTGT” showed a binding signal of 0.273 kT. “GATAGTCTCATTTTCACCCCGTGAAATGGAGTCATTGTTCCATTACAGTATCTGT” showed a binding signal of -0.329 kT. With “GATAGTCTCATTTTCACCCCGTGAAACTGGGTCATTGTTCCATTACAGTATCTGT” the binding signal was 0.364 kT. For “GATAGTCTCATTTTCACCCCGTGAAATGAGTGACTTGTTCCATTACAGTATCTGT”, the binding signal was 0.0645 kT. Sequence “GATAGTCTCATTTTCACCCCGTGAAATTCAGTCATTGTTCCATTACAGTATCTGT” has a binding signal of -0.317 kT. “GATAGTCTCATTTTCACCCCGTGAAATGGCGTCATTGTTCCATTACAGTATCTGT” was tested, and the binding signal was -0.631 kT. For “GATAGTCTCATTTTCACCCCGTGAAATGACTTATTTGTTCCATTACAGTATCTGT”, the binding signal was -0.08 kT. Work on “GATAGTCTCATTTTCACCCCGTGAAATGACTGAGTTGTTCCATTACAGTATCTGT” yielded a binding signal of -0.132 kT. Sequence “GATAGTCTCATTTTCACCCCGTGAAATGACACAGTTGTTCCATTACAGTATCTGT” has a binding signal of 0.189 kT. In the case of “GATAGTCTCATTTTCACCCCGTGAAATGAGTCCGTTGTTCCATTACAGTATCTGT”, the binding signal is reported as 0.231 kT. With “GATAGTCTCATTTTCACCCCGTGAAATGACTCTTTTGTTCCATTACAGTATCTGT” the binding signal was 0.109 kT. For “GATAGTCTCATTTTCACCCCGTGAAATGACGCAATTGTTCCATTACAGTATCTGT”, the binding signal was -0.574 kT. Sequence “GATAGTCTCATTTTCACCCCGTGAAATGAGACACTTGTTCCATTACAGTATCTGT” has a binding signal of 0.71 kT. “GATAGTCTCATTTTCACCCCGTGAAAAGGAGTCATTGTTCCATTACAGTATCTGT” gave a binding signal of -0.134 kT. Work on “GATAGTCTCATTTTCACCCCGTGAAATTACGTCATTGTTCCATTACAGTATCTGT” yielded a binding signal of -0.943 kT. “GATAGTCTCATTTTCACCCCGTGAAAAGACTCATTTGTTCCATTACAGTATCTGT” was tested, and the binding signal was 0.016 kT. In the case of “GATAGTCTCATTTTCACCCCGTGAAATGACTCACTTGTTCCATTACAGTATCTGT”, the binding signal is reported as -0.778 kT. For “GATAGTCTCATTTTCACCCCGTGAAACTGAGTCATTGTTCCATTACAGTATCTGT”, the binding signal was -1.39 kT.

These sequences were tested against T2, BATF2 (bZIP);JUNB (human;human, UniProt Q8N1L9;P17275 1-142;148-347, |) in the same assay as above. Conditions: protein: recombinant;recombinant; tags: N-terminal mCherry-TEV, cleaved off;C-terminal 6His; copies: 1;1; dsDNA, one strand shown.
T2 sequence 1: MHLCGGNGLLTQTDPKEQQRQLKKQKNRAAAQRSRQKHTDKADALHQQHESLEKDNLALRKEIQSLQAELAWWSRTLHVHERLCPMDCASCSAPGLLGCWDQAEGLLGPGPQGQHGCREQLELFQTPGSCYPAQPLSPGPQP
T2 sequence 2: T1 sequence 2
Procedure, shortened: as §1
“GATAGTCTCATTTTCACCCCGTGAAATGTGTCATTTGTTCCATTACAGTATCTGT” showed a binding signal of -0.022 kT. “GATAGTCTCATTTTCACCCCGTGAAAGCGAGTCATTGTTCCATTACAGTATCTGT” gave a binding signal of 0.234 kT. “GATAGTCTCATTTTCACCCCGTGAAACGACTCATTTGTTCCATTACAGTATCTGT” gave a binding signal of 0.616 kT. For “GATAGTCTCATTTTCACCCCGTGAAATGACGCCATTGTTCCATTACAGTATCTGT”, the binding signal was 0.257 kT. “GATAGTCTCATTTTCACCCCGTGAAATGCCTCATTTGTTCCATTACAGTATCTGT” showed a binding signal of 1.18 kT. Work on “GATAGTCTCATTTTCACCCCGTGAAATGAGTCGGTTGTTCCATTACAGTATCTGT” yielded a binding signal of 1.07 kT. Sequence “GATAGTCTCATTTTCACCCCGTGAAATGACTCGTTTGTTCCATTACAGTATCTGT” has a binding signal of 0.491 kT. “GATAGTCTCATTTTCACCCCGTGAAATGAGTCTTTTGTTCCATTACAGTATCTGT” gave a binding signal of 1.04 kT. With “GATAGTCTCATTTTCACCCCGTGAAATGAGCCATTTGTTCCATTACAGTATCTGT” the binding signal was 1.26 kT. Sequence “GATAGTCTCATTTTCACCCCGTGAAATGACGTCGTTGTTCCATTACAGTATCTGT” has a binding signal of 0.27 kT. “GATAGTCTCATTTTCACCCCGTGAAATCAGTCATTTGTTCCATTACAGTATCTGT” was tested, and the binding signal was 0.249 kT. For “GATAGTCTCATTTTCACCCCGTGAAACGACGTCATTGTTCCATTACAGTATCTGT”, the binding signal was -0.195 kT. “GATAGTCTCATTTTCACCCCGTGAAATGACTTCATTGTTCCATTACAGTATCTGT” was tested, and the binding signal was 0.172 kT. Sequence “GATAGTCTCATTTTCACCCCGTGAAAGTGGGTCATTGTTCCATTACAGTATCTGT” has a binding signal of 0.822 kT. “GATAGTCTCATTTTCACCCCGTGAAATTGTGTCATTGTTCCATTACAGTATCTGT” was tested, and the binding signal was -0.0836 kT. In the case of “GATAGTCTCATTTTCACCCCGTGAAATGAGTCTCTTGTTCCATTACAGTATCTGT”, the binding signal is reported as 1.09 kT. With “GATAGTCTCATTTTCACCCCGTGAAATGGAGTCATTGTTCCATTACAGTATCTGT” the binding signal was 0.239 kT. “GATAGTCTCATTTTCACCCCGTGAAACTGGGTCATTGTTCCATTACAGTATCTGT” was tested, and the binding signal was 0.724 kT. “GATAGTCTCATTTTCACCCCGTGAAATGAGTGACTTGTTCCATTACAGTATCTGT” was tested, and the binding signal was 0.827 kT. With “GATAGTCTCATTTTCACCCCGTGAAATTCAGTCATTGTTCCATTACAGTATCTGT” the binding signal was 0.285 kT. In the case of “GATAGTCTCATTTTCACCCCGTGAAATGGCGTCATTGTTCCATTACAGTATCTGT”, the binding signal is reported as -0.0754 kT. Work on “GATAGTCTCATTTTCACCCCGTGAAATGACTTATTTGTTCCATTACAGTATCTGT” yielded a binding signal of 0.489 kT. With “GATAGTCTCATTTTCACCCCGTGAAATGACTGAGTTGTTCCATTACAGTATCTGT” the binding signal was 0.387 kT. Work on “GATAGTCTCATTTTCACCCCGTGAAATGACACAGTTGTTCCATTACAGTATCTGT” yielded a binding signal of 0.717 kT. “GATAGTCTCATTTTCACCCCGTGAAATGAGTCCGTTGTTCCATTACAGTATCTGT” showed a binding signal of 1.26 kT. Sequence “GATAGTCTCATTTTCACCCCGTGAAATGACTCTTTTGTTCCATTACAGTATCTGT” has a binding signal of 0.673 kT. “GATAGTCTCATTTTCACCCCGTGAAATGACGCAATTGTTCCATTACAGTATCTGT” was tested, and the binding signal was -0.276 kT. In the case of “GATAGTCTCATTTTCACCCCGTGAAATGAGACACTTGTTCCATTACAGTATCTGT”, the binding signal is reported as 1.71 kT. “GATAGTCTCATTTTCACCCCGTGAAAAGGAGTCATTGTTCCATTACAGTATCTGT” showed a binding signal of 0.436 kT. Sequence “GATAGTCTCATTTTCACCCCGTGAAATTACGTCATTGTTCCATTACAGTATCTGT” has a binding signal of -1.14 kT. Work on “GATAGTCTCATTTTCACCCCGTGAAAAGACTCATTTGTTCCATTACAGTATCTGT” yielded a binding signal of 0.734 kT. “GATAGTCTCATTTTCACCCCGTGAAATGACTCACTTGTTCCATTACAGTATCTGT” gave a binding signal of -0.378 kT. Sequence “GATAGTCTCATTTTCACCCCGTGAAACTGAGTCATTGTTCCATTACAGTATCTGT” has a binding signal of -0.852 kT.
